We go through 28 compounds from PubChem BioAssay (EPA / NIEHS).

Structures are written as SMILES. Activity calls are given as the source filed them. The calls were made as follows: active = hit-call score of the fitted dose curve at least 0.9, where 1 is the maximum; inactive = score below 0.9.

The assay can be described thus: ATG_GATA_CIS: Attagene CIS-FACTORIAL HepG2 Assay for human GATA Binding Protein (AID 2282944). As to conditions: HepG2 GATA cis-element reporter, Attagene multiplex mRNA; actives raise or lower the signal. An outline of the steps: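 Read-out: fluorescent reporter mRNA fragments resolved by capillary electrophoresis after RT-PCR. Human liver HepG2 cells carried transiently transfected cis-regulated reporter constructs; chemicals incubated 24 h; gain or loss of signal fitted relative to DMSO.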
Regarding `Nc1ccc(Oc2ccc(N)cc2)cc1`, the compound was classed as inactive. As for `C1=Cc2cccc3cccc1c23`, the compound was classed as inactive.

Take `Cc1ccc(N)c(N)c1`: the result was inactive. For `CC(C)COC(=O)c1ccccc1C(=O)OCC(C)C`, the outcome was inactive.

Take `CCC12COCN1COC2`: the outcome was inactive. As for `Oc1ccc2ccc3cccc4ccc1c2c34`, the compound was classed as inactive. `Nc1cc(Cl)cc(C(=O)O)c1Cl`: the result was inactive.

Consider `CN(C)c1ccccc1`, for which the result was inactive. Regarding `Cc1ccc(N)cc1`, the outcome was inactive. As to `C=CCc1ccc2c(c1)OCO2`, the compound was called inactive. As for `CCCSC(=O)N(CCC)CCC`, the compound was classed as inactive. With `Cc1cc(N=Nc2ccccc2C)ccc1N`, the result was inactive. The value for `CN(C)C(=O)Nc1ccc(Cl)cc1` was “inactive”; that for `O=P(OCCCl)(OCCCl)OCCCl` was “inactive”; that for `CC(C)(C)C(O)(CCc1ccc(Cl)cc1)Cn1cncn1` (stereo not drawn) was “inactive”. As for `Brc1ccc(Oc2ccccc2)cc1`, the entry is “inactive”; as for `Nc1ccc(Cc2ccc(N)cc2)cc1`, “inactive”; as for `CC(C)(O)c1cnn2c(-c3ccc(F)c(-c4c(F)cccc4C#N)c3)cnc2n1`, “inactive”. Consider `CCN(CC)CCO`, for which the call was inactive. `Clc1ccc(C(c2ccc(Cl)cc2)C(Cl)(Cl)Cl)cc1`: the outcome was inactive. `O=C1CCCO1`: the outcome was inactive. For the compound `O=[N+]([O-])C(Br)(CO)CO`, the outcome was inactive. In the case of `CCCCCOC(=O)c1ccccc1C(=O)OCCCCC`, the outcome was inactive.

Turning to `[As]#[In]`, the result was inactive. The value for `CCC[CH2][Sn]([Cl])([CH2]CCC)[CH2]CCC` was “inactive”; that for `c1ccc(N=Nc2ccccc2)cc1` was “inactive”. As to `Cc1cccc(N)c1N`, the call was inactive. The value for `OCCOCCO` was “inactive”.
